Results reported in PubChem BioAssay (NCATS).
Records with an inconclusive call do not appear. Values without a mark were called inactive. Activity calls are given as the source filed them. The call rests on the fitted dose curve; in most records, active means well fitted inhibition curve with a large enough effect; inconclusive means small, poorly fitted or top-dose-only effect; inactive means flat fitted curve, though single readings scatter. Where a SMILES comes first, the peptide text is derived from it. Bridges are numbered along the chain shown (N, C = ends). [ ]: non-standard residue; d: D form. The star is where a group is joined. ξ: configuration not given here. d(aThr) = C[C@@H](O)[C@@H](N)C(=O)O; ξThr(3R) = C[C@@H](O)C(N)C(=O)O; X3 = CC[C@@H](C)CCCCC(=O)*; dDab = NCC[C@@H](N)C(=O)O

Experiments:
[1] = Drug repurposing screens with cells derived from glioblastoma tumor samples (AID 1345199); details: GBM patient neurospheres viability, ATP luminescence, 48 h; for Potency: tumour line A; on all read-outs here: nearly all actives have a fitted effect of over 40% in size
Procedure, shortened: (§1)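 Four patient lines of CD133+ GBM neurospheres were screened at several concentrations; hits were retested in those lines plus three slower-growing GBM lines, using 48-hour treatment and ATP-based viability.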

[2] = tested on: astro; assay: as above; details: viability, ATP luminescence, 48 h; series mostly up to 45.9 µM
Procedure, shortened: as §1

[3] = at 45.9 µM (top of the series), tumour line B
[4] = at 46.1 µM (top of the series), tumour line C
[5] = at 45.9 µM (top of the series), tumour line D
On the % scale 0 is the no-effect control and ±100 the full control effect; potency means the concentration at half of the fitted maximal effect.

**Q.** Which results are given for `Cn1c(=O)c2c(ncn2CCOC(=O)C(C)(C)Oc2ccc(Cl)cc2)n(C)c1=O`?
**A.** activity, negative = cell killing [1, 3]: -17%; activity, negative = cell killing [1, 4]: -18.4%; Potency [2]: inactive

**Q.** For `Cc1cc(-c2ccc(N=Nc3c(S(=O)(=O)O)cc4cc(S(=O)(=O)O)cc(N)c4c3O)c(C)c2)ccc1N=Nc1c(S(=O)(=O)O)cc2cc(S(=O)(=O)O)cc(N)c2c1O`, which Potency [2] is on record?
**A.** 8.91 µM (active)

**Q.** Which Potency [2] does the source give for `CCN(CC)CCC(=O)N1c2ccccc2Sc2ccc(C(F)(F)F)cc21` here?
**A.** inactive

**Q.** For `O=C(O)Cc1nn(Cc2ccc(Br)cc2F)c(=O)c2ccccc12`, which activity, negative = cell killing [1, 3] is on record?
**A.** -21.4%

**Q.** What about the activity, negative = cell killing [1, 5] of the same compound?
**A.** -12.1%

**Q.** What about the Potency [2] of the same compound?
**A.** inactive

**Q.** For `Cc1cccc(C)c1NC(=O)C1CCCCN1C` (stereo unspecified), which activity, negative = cell killing [1, 3] is on record?
**A.** -7.34%

**Q.** And the activity, negative = cell killing [1, 4]?
**A.** 2.03%

**Q.** And the Potency [2]?
**A.** inactive

**Q.** Which Potency [2] does the source give for `CCN(CC)CCCC(C)Nc1cc(/C=C/c2ccccc2Cl)nc2cc(Cl)ccc12` (stereo unspecified) here?
**A.** inactive

**Q.** Which Potency [2] does the source give for `CN(C)CCC=C1c2ccccc2C(C)(C)c2ccccc21` here?
**A.** 17.8 µM (active)

**Q.** Which activity, negative = cell killing [1, 3] does the source give for `C=Cc1ccc(S(=O)(=O)O)cc1` here?
**A.** -6.14%

**Q.** What about the activity, negative = cell killing [1, 5] of the same compound?
**A.** -2.96%

**Q.** And the Potency [2]?
**A.** inactive

**Q.** Which activity, negative = cell killing [1, 5] does the source give for `CC(=C\c1ccccc1)/C=C1/SC(=S)N(CC(=O)O)C1=O` here?
**A.** -25%

**Q.** What about the activity, negative = cell killing [1, 4] of the same compound?
**A.** -14.3%

**Q.** And the Potency [2]?
**A.** inactive

**Q.** For `C[N@+]12CCCC[C@@H]1CCC(=C(c1cccs1)c1cccs1)C2`, which Potency [2] is on record?
**A.** inactive

**Q.** For `COc1ccc2c(c1)OC(C)(C)C(c1ccccc1)C2c1ccc(OCCN2CCCC2)cc1` (stereo unspecified), which Potency [2] is on record?
**A.** 35.5 µM (active)

**Q.** With `CCOc1cc(-c2nccc3cc(OC)c(OC)cc23)cc(OCC)c1OCC` as the compound, how does the Potency [2] read?
**A.** inactive

**Q.** Which activity, negative = cell killing [1, 3] does the source give for `CCN(CC)C(=O)c1cccnc1` here?
**A.** -8.29%

**Q.** What about the activity, negative = cell killing [1, 4] of the same compound?
**A.** -25.5%

**Q.** And the Potency [2]?
**A.** inactive

**Q.** Which Potency [2] does the source give for `Cc1cc(-c2ccc(N=Nc3ccc4c(S(=O)(=O)O)cc(S(=O)(=O)O)c(N)c4c3O)c(C)c2)ccc1N=Nc1ccc2c(S(=O)(=O)O)cc(S(=O)(=O)O)c(N)c2c1O` here?
**A.** 17.8 µM (active)

**Q.** With `CCC(=O)c1ccc2c(c1)N(CCCN1CCN(CCO)CC1)c1ccccc1S2` as the compound, how does the Potency [2] read?
**A.** 17.8 µM (active)

**Q.** With `O=C(c1cc2ccccc2o1)N1CCN(Cc2ccccc2)CC1` as the compound, how does the activity, negative = cell killing [1, 3] read?
**A.** -15.4%

**Q.** What about the Potency [1] of the same compound?
**A.** 11.2 µM (active)

**Q.** And the Potency [2]?
**A.** inactive

**Q.** Which results are given for `N=C(N)n1cccn1`?
**A.** activity, negative = cell killing [1, 3]: -2.75%; Potency [2]: inactive

**Q.** With `O=C(O[C@H]1CN2CCC1CC2)N1CCc2ccccc2[C@@H]1c1ccccc1` as the compound, how does the Potency [2] read?
**A.** inactive

**Q.** With `CCN(CC)CCOc1ccc2nc(N(C)C)sc2c1` as the compound, how does the Potency [2] read?
**A.** inactive

**Q.** Which activity, negative = cell killing [1, 3] does the source give for `CC(C)C[C@H](NC(=O)[C@@H](Cc1c[nH]c2ccccc12)NC(=O)[C@H](Cc1ccc(O)cc1)NC(=O)[C@H](CO)NC(=O)[C@H](Cc1c[nH]c2ccccc12)NC(=O)[C@H](Cc1cnc[nH]1)NC(=O)[C@@H]1CCC(=O)N1)C(=O)N[C@@H](CCCN=C(N)N)C(=O)N1CCC[C@@H]1C(=O)NCC(N)=O` here?
**A.** -6.78%

**Q.** What about the activity, negative = cell killing [1, 4] of the same compound?
**A.** -22.9%

**Q.** And the Potency [2]?
**A.** inactive

**Q.** With `CC(C)OC(=O)Nc1ccc2nc(-c3cscn3)[nH]c2c1` as the compound, how does the Potency [2] read?
**A.** 2.82 µM (active)

**Q.** With `CC[C@@]1([C@@H]2O[C@@H]([C@H]3O[C@@](O)(CO)[C@H](C)C[C@@H]3C)C[C@@H]2C)CC[C@H]([C@]2(C)CC[C@]3(C[C@H](O)[C@@H](C)[C@@H]([C@@H](C)[C@@H](OC)[C@H](C)C(=O)O)O3)O2)O1` (stereo in doubt) as the compound, how does the Potency [2] read?
**A.** 14.1 µM (active)

**Q.** For `CC1=CC(=C(c2ccc(N)cc2)c2ccc(N)cc2)C=CC1=N`, which Potency [2] is on record?
**A.** 3.16 µM (active)

**Q.** For `COc1ccccc1N1CCN(CCCC(=O)c2ccc(F)cc2)CC1`, which activity, negative = cell killing [1, 3] is on record?
**A.** -16%

**Q.** What about the Potency [1] of the same compound?
**A.** 10 µM (active)

**Q.** And the Potency [2]?
**A.** inactive

**Q.** Which activity, negative = cell killing [1, 5] does the source give for `CC[C@@H](C)CCCCC(=O)N[C@H](CCN)C(=O)N[C@@H](C(=O)N[C@H](CCN)C(=O)N[C@@H]1CCNC(=O)C([C@@H](C)O)NC(=O)[C@@H](CCN)NC(=O)[C@@H](CCN)NC(=O)[C@@H](CC(C)C)NC(=O)[C@@H](Cc2ccccc2)NC(=O)[C@@H](CCN)NC1=O)[C@@H](C)O` (stereo partly drawn) (X3-[dDab][d(aThr)][dDab][dDab][dDab][dF][dL][dDab][dDab][ξThr(3R)]; lactam 4-C) here?
**A.** -10.3%

**Q.** And the activity, negative = cell killing [1, 4]?
**A.** 4.35%

**Q.** And the Potency [2]?
**A.** inactive
